Experimental data as given in PubChem BioAssay.
Some of the results follow. Values without a mark were called inactive. Calls of active or inactive are those of the source. Cut-off read from the data, not from the text of the source, unless noted: active = activation above about 22%; inactive = the rest.

How the values were obtained:
[1] = target: Peroxisome proliferator-activated receptor gamma (Homo sapiens) (UniProt P37231); assay: retested PPARg-SRC-2 recruitment enhancers – biochemical, HTS, confirmation (AID 1297); settings: biochemical SRC-2 recruitment by PPARgamma; at 8 µM; hits give high values;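 note: 0% = vehicle alone and 100% = reference agonist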
Sequence of Peroxisome proliferator-activated receptor gamma (Homo sapiens) (P37231 whole entry, looked up): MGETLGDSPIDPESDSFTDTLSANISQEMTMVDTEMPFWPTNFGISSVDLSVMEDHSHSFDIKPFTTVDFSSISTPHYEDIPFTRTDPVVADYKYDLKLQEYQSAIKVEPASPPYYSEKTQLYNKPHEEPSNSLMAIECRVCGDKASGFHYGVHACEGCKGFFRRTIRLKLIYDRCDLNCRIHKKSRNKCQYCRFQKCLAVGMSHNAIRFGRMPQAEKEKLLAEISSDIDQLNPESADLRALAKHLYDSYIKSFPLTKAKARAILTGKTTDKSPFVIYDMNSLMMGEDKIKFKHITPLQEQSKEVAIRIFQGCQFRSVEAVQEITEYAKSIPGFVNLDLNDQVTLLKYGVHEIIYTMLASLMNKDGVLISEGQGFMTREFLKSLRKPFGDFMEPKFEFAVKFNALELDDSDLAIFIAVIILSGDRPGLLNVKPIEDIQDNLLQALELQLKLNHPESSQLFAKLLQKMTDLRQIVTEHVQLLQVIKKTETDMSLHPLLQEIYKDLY

[2] = target: Peroxisome proliferator-activated receptor gamma (Homo sapiens) (UniProt P37231); assay: retest of SRC-1 recruitment enhancers for PPARgamma – biochemical, confirmation (AID 1300; in the data active = activation above about 20%;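 note: 0% = vehicle wells and 100% = reference agonist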); settings: PPARgamma–SRC-1 coactivator recruitment biochemical assay; at 8 µM; hits give high values
[3] = target: Peroxisome proliferator-activated receptor gamma (Homo sapiens) + Nuclear receptor coactivator 3 (Homo sapiens) (UniProt P37231+Q9Y6Q9); assay: agonists promoting SRC-3 binding to PPARgamma – biochemical, confirmation (AID 1301; in the data active = activation above about 24%;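 note: 0% = vehicle wells and 100% = reference agonist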); settings: biochemical PPARgamma-SRC-3 coactivator recruitment, agonist mode; at 8 µM; hits give high values
Sequence of Peroxisome proliferator-activated receptor gamma (Homo sapiens) + Nuclear receptor coactivator 3 (Homo sapiens) (P37231 whole entry, looked up): as above
Sequence of Peroxisome proliferator-activated receptor gamma (Homo sapiens) + Nuclear receptor coactivator 3 (Homo sapiens) (Q9Y6Q9 whole entry, looked up): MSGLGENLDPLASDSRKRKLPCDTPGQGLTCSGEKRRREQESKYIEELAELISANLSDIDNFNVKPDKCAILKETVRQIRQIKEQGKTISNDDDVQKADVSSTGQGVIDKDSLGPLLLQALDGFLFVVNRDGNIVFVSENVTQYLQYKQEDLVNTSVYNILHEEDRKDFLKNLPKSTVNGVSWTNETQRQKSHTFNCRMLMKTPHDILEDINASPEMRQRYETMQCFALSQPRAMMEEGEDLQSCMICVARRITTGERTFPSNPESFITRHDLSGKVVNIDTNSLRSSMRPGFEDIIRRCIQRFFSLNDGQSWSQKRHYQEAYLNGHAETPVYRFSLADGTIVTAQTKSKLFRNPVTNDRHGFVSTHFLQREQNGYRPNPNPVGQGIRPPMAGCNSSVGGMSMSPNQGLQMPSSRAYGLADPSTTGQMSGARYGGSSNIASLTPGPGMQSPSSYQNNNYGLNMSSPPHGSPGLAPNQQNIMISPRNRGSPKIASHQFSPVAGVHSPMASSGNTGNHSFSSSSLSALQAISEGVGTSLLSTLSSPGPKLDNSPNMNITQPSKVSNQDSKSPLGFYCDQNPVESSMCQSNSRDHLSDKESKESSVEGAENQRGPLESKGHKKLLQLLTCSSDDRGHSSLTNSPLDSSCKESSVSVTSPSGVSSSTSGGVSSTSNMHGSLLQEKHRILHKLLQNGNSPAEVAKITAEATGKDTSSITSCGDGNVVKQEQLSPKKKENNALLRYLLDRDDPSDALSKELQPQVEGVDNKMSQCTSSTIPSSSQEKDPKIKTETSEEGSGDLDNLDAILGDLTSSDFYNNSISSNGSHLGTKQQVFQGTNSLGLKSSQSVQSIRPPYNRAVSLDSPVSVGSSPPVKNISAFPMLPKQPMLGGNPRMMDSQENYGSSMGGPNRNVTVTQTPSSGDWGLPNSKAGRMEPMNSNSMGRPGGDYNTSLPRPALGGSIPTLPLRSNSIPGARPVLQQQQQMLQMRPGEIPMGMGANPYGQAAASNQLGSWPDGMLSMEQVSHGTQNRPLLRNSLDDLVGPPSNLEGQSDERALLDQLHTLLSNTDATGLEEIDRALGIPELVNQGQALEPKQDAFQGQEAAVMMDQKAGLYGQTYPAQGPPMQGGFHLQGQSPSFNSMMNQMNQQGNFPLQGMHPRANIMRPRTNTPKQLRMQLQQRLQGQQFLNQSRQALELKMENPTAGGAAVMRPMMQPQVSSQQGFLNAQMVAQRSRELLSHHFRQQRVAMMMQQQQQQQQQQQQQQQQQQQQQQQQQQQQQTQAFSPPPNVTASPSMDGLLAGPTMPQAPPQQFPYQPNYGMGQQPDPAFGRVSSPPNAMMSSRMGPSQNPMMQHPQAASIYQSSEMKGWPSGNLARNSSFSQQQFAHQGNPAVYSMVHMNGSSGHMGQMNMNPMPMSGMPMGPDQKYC

[4] = target: Sphingosine 1-phosphate receptor 4 (Homo sapiens) (UniProt O95977); assay: blockers of human S1P4 signalling – cell-based, confirmation (AID 1524; in the data active = inhibition above about 30%); settings: S1P4-expressing cell line, antagonist mode, reporter read-out; at 4.98 µM; hits give high values
Sequence of Sphingosine 1-phosphate receptor 4 (Homo sapiens) (O95977 whole entry, looked up): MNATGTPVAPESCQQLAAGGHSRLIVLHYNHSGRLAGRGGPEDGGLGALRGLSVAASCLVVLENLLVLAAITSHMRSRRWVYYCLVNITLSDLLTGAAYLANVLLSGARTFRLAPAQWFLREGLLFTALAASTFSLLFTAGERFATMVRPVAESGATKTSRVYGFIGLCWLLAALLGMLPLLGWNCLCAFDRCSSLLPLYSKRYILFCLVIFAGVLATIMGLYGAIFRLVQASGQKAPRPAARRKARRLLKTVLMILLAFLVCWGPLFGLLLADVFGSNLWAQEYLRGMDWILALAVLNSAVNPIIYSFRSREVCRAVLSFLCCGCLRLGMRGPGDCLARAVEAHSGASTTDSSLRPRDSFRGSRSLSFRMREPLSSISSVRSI

[5] = target: Sphingosine 1-phosphate receptor 1 (Homo sapiens) (UniProt P21453); assay: blockade of human S1P1 receptor – cell-based, counter-screen for S1P4 antagonist project (AID 1564; in the data active = inhibition above about 40%;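 note: receptor stimulated with S1P near its EC80; 0% = agonist stimulated wells and 100% = vehicle only wells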); settings: cell-based S1P1 antagonist counterscreen, at 4.98 µM, hits give high values
Sequence of Sphingosine 1-phosphate receptor 1 (Homo sapiens) (P21453 whole entry, looked up): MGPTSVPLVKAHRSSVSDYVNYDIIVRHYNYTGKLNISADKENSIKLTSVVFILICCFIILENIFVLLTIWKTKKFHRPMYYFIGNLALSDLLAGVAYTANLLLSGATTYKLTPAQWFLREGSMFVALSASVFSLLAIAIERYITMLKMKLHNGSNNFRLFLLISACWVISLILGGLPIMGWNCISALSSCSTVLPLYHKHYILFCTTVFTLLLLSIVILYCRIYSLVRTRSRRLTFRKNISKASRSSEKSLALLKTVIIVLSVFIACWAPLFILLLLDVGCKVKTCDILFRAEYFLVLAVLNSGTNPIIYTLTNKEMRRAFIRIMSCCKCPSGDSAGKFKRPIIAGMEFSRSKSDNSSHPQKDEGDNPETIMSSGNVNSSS

Structure (SMILES)	activation [1]	activation [2]	activation [3]	inhibition [4]	inhibition [5] [%]
COC(=O)c1[nH]c2ccc(Br)cc2c1NC(=O)Oc1ccccc1	7.14%	3.71%	4.54%		
O=C(/C=C/c1ccc(Cl)cc1Cl)c1cccnc1				43.4% (active)	23.6
O=C(O)Cc1sc(-c2ccccc2)nc1-c1cccs1	42.6% (active)	34.7% (active)	32.9% (active)		
COc1ccc2c(Cl)c(-c3nnco3)sc2c1	20.4%	13.6%	13.6%		
